Source: PubChem BioAssay AID1159580 (chemical genetic matrix, 2015)
Hit rate of the full screen: of about 5,500 compounds, about 2,000 (36%) were called active. Another 18% or so got no clear call; they are omitted. Rule as the data show it: active = normalized growth mostly below about 0.91 (no sharp cut-off); inconclusive = no clear call, values can overlap the other calls; inactive = mostly above about 0.92. Some of the results follow.

Assay: chemical genetic growth profiling, strain panel (AID 1159580);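 also: tested at 20 µM; growth read once vehicle control cultures reached saturation at 30 °C; 1 = growth at the plate median or of vehicle wells; lower values mean less growth of the strain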
Details: S. cerevisiae deletion strains, growth OD

Measured: normalized growth

CO[C@H]1[C@@H](O)[C@@H](C)O[C@H](O[C@H]2CCC3(C)C4CCC5(C)[C@@H](C6=CC(=O)OC6)CC[C@]5(O)[C@@H]4CC[C@]3(O)C2)[C@@H]1O (stereo not given in full)
inactive: locus YAL021C, strain ccr4, hits give low values 0.993 | locus YAL026C, strain drs2, hits give low values 1.04 | locus YAL030W, strain snc1, hits give low values 1.03 | locus YBL061C, strain skt5, hits give low values 1.05 | locus YBR009C, strain hhf1, hits give low values 1.02 | locus YBR023C, strain chs3, hits give low values 1.03 | locus YBR171W, strain sec66, hits give low values 1.03 | locus YBR231C, strain swc5, hits give low values 1.02 | locus YBR279W, strain paf1, hits give low values 1.02 | locus YCL011C, strain gbp2, hits give low values 1.03 | locus YCL016C, strain dcc1, hits give low values 1.02 | locus YCL061C, strain MRC1, hits give low values 1.02 | locus YCL069W, strain vba3, hits give low values 1.02 | locus YCR088W, strain abp1, hits give low values 1.02 | locus YDL005C, strain med2, hits give low values 1.03 | locus YDL040C, strain nat1, hits give low values 1 | locus YDR001C, strain nth1, hits give low values 1.02 | locus YDR069C, strain doa4, hits give low values 1.03 | locus YDR137W, strain rgp1, hits give low values 1.04 | locus YDR159W, strain sac3, hits give low values 1.04 | locus YDR195W, strain ref2 1.01 | locus YDR297W, strain sur2, hits give low values 1.04 | locus YDR334W, strain swr1, hits give low values 1.02 | locus YDR335W, strain msn5, hits give low values 1.02 | locus YDR392W, strain spt3, hits give low values 1.02 | locus YEL003W, strain gim4, hits give low values 1.02 | locus YEL037C, strain rad23, hits give low values 1.02 | locus YEL061C, strain CIN8 (second series), hits give low values 1.02 | locus YER015W, strain faa2, hits give low values 1.02 | locus YER016W, strain bim1, hits give low values 1.02 | locus YER111C, strain swi4, hits give low values 1.03 | locus YER155C, strain BEM2 (second series), hits give low values 1.04 | locus YFR010W, strain ubp6, hits give low values 1.04 | locus YGL167C, strain pmr1, hits give low values 1.03 | locus YGL173C, strain kem1, hits give low values 1.04 | locus YGL227W, strain vid30, hits give low values 1.01 | locus YGL240W, strain doc1, hits give low values 1.04 | locus YGL253W, strain hxk2, hits give low values 1.03 | locus YHR013C, strain ard1, hits give low values 1.04 | locus YHR027C, strain rpn1, hits give low values 1.05 | locus YHR030C, strain SLT2, hits give low values 1.05 | locus YHR079C, strain IRE1, hits give low values 1.08 | locus YHR142W, strain chs7, hits give low values 1.03 | locus YJL092W, strain hpr5, hits give low values 1.02 | locus YJL095W, strain BCK1 (second series), hits give low values 1.02 | locus YJL095W, strain BCK1, hits give low values 1.04 | locus YJL115W, strain asf1, hits give low values 1.04 | locus YJL129C, strain trk1, hits give low values 1.03 | locus YJL154C, strain vps35, hits give low values 1.02 | locus YJL164C, strain tpk1, hits give low values 1.01 | locus YJL166W, strain qcr8, hits give low values 1.03 | locus YJL187C, strain SWE1, hits give low values 1.03 | locus YJR066W, strain TOR1, hits give low values 1.01 | locus YKL160W, strain elf1, hits give low values 1.01 | locus YKR026C, strain gcn3, hits give low values 1.02 | locus YKR091W, strain srl3, hits give low values 1.02 | locus YLL001W, strain dnm1, hits give low values 1.03 | locus YLL026W, hits give low values 1.03 | locus YLL041C, strain sdh2, hits give low values 1.02 | locus YLR027C, strain aat2, hits give low values 1 | locus YLR113W, strain HOG1, hits give low values 0.976 | locus YLR221C, strain rsa3, hits give low values 1.03 | locus YLR258W, strain gsy2, hits give low values 1 | locus YLR262C, strain YPT6 (second series), hits give low values 1.03 | locus YLR320W, strain mms22, hits give low values 1.03 | locus YLR342W, strain FKS1, hits give low values 1.03 | locus YLR357W, strain rsc2, hits give low values 1.06 | locus YLR370C, strain arc18, hits give low values 1.01 | locus YLR384C, strain iki3, hits give low values 1.04 | locus YML120C, strain ndi1, hits give low values 1.01 | locus YMR058W, strain fet3, hits give low values 1.03 | locus YMR125W, strain sto1, hits give low values 1.03 | locus YMR129W, hits give low values 1.02 | locus YMR205C, strain PFK2, hits give low values 1.06 | locus YMR231W, strain pep5, hits give low values 1 | locus YNL071W, strain lat1, hits give low values 1.02 | locus YNL183C, strain NPR1, hits give low values 1 | locus YNL209W, strain ssb2, hits give low values 1.02 | locus YNL248C, strain rpa49, hits give low values 1.03 | locus YNL322C, strain KRE1 (second series), hits give low values 1.02 | locus YNR049C, strain mso1, hits give low values 1.04 | locus YOR001W, strain rrp6, hits give low values 1.03 | locus YOR070C, strain gyp1, hits give low values 1.02 | locus YOR080W, strain dia2, hits give low values 1.04 | locus YOR083W, strain WHI5, hits give low values 1.02 | locus YOR106W, strain vam3, hits give low values 1.03 | locus YOR231W, strain MKK1, hits give low values 1.04 | locus YOR265W, strain rbl2, hits give low values 1.04 | locus YOR270C, strain vph1, hits give low values 1.08 | locus YOR290C, strain snf2, hits give low values 1.01 | locus YPL051W, strain arl3, hits give low values 1.01 | locus YPL078C, strain atp4, hits give low values 1.02 | locus YPL106C, strain sse1, hits give low values 1.02 | locus YPL240C, strain hsp82, hits give low values 1.01 | locus YPL256C, strain CLN2, hits give low values 1.08
